The text below walks through data of PubChem BioAssay AID651814 (National Center for Advancing Translational Sciences (NCATS), 2012).

Hit rate of the full screen: of about 2,100 compounds, about 590 (28%) were called active. Inconclusive results (about 42%) are left out. The list shows a part of the results. Values without a mark were called inactive. Calls follow the shape of the dose curve; as a rule, active = well fitted inhibition curve with a large enough effect; inconclusive = small, poorly fitted or top-dose-only effect; inactive = flat fitted curve, though single readings scatter.
Potency is read from the fitted curve at half-maximal effect.

Sequence of DNA dC->dU-editing enzyme APOBEC-3F (Homo sapiens) (Q8IUX4 whole entry, looked up): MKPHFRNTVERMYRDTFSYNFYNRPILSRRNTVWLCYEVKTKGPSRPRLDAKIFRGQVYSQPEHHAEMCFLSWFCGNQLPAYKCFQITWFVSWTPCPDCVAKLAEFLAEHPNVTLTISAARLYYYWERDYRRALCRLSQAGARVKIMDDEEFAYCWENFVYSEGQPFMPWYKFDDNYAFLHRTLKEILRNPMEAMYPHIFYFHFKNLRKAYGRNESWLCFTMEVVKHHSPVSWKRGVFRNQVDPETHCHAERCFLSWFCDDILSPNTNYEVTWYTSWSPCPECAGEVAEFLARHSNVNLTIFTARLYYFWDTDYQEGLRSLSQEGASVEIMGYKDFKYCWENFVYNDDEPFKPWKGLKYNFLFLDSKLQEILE

This assay addresses DNA dC->dU-editing enzyme APOBEC-3F (Homo sapiens) (UniProt Q8IUX4). The assay can be described thus: qHTS for inhibitors of Vif-A3F interactions: Cherry picks. Also: nearly all actives have a fitted effect of over 70% in size.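 As to max response: % of control where 0% means no effect; active compounds raise eYFP fluorescence by blocking Vif-driven A3F loss.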 Particulars: HeLa A3F-eYFP + Vif (tagged APOBEC3F with the HIV-1 protein that degrades it), eYFP fluorescence, 24 h. The essentials: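 Read-out: yellow fluorescence (ex 488 nm, em 500-530 nm) by laser-scanning cytometer after 24 h compound exposure, several concentrations, at 37 deg C. Cells: HeLa line stably co-expressing Vif and C-terminally eYFP-tagged A3F; MG132 served as positive control.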
Background: qHTS replaces the single test concentration by a dilution series.
For `CCSc1nnc(-c2sc3nnc(-c4ccccc4)c(-c4ccccc4)c3c2N)o1`, the Potency was 16.4 µM (active).
With `Cc1c(C(=O)Nc2ccc(C(C)C)cc2)sc2nc3n(c(=O)c12)CCC3`, the max response was -1.94%.
With `O=S(=O)([N-]c1nc2ccccc2nc1-[n+]1ccc(-c2ccncc2)cc1)c1ccccc1`, the max response is -0.136%.
Take `O=C(O)CSc1cc(NS(=O)(=O)c2cccc([N+](=O)[O-])c2)c2ccccc2c1O`: the max response is -12.8%.
Same read-out and setting: the same measure for `C/C(=N\Nc1nc(C)cc(-c2ccccc2)n1)c1ccc(F)cc1`: -6.16%.
As to `CN(C)CCNc1ccc2ncn3c4ccc(O)cc4c(=O)c1c23`, the Potency was 20.6 µM (active).
For the molecule `O=C1c2cccc3c(N4CCCCC4)ccc(c23)C(=O)N1c1ccc(O)cc1`, the max response was -17.3%.
In the case of `COc1ccc(C(C)(O)c2nc(-c3ccccc3OC)cs2)cc1` (stereo not given), the max response was -27.4%.
Take `CCOC(=O)c1csc(NC(=O)c2cc(-c3ccccn3)nc3ccccc23)n1`: the max response was -1.96%.
Turning to `Cc1cc(C)c(S(=O)(=O)N2CCCCC2CCNC(=O)C(=O)NCc2ccco2)c(C)c1` (stereo not given), the max response was -24.9%.
In the case of `CCCC(=O)NC(c1ccc(OC)cc1)c1c(O)ccc2ccccc12` (stereo not given), the max response is -21%.
Consider `COc1ccc(NC(=O)c2sc3nc4c(cc3c2N)CN(Cc2ccccc2)CC4)c(OC)c1`, for which the Potency was 20.6 µM (active).
Regarding `Cc1ccc(NC(=O)C(=Cc2ccc(C(=O)O)cc2)C(=O)Nc2ccc(C)cc2C)c(C)c1`, the Potency was 5.59 µM (active).
As to `Cc1ccc(Nc2nc(Cl)c(C=O)s2)cc1Cl`, the Potency is 23.1 µM (active).
For the molecule `Cc1ccc2c(c1)Sc1c(ccc3ccccc13)N2`, the Potency is 16.4 µM (active).
`CC(=O)N1CCc2nc3sc(C(=O)c4ccc(F)cc4)c(N)c3c(C(F)(F)F)c2C1`: the Potency was 20.6 µM (active).
With `N#CC1=C(N)Oc2ccc3ccc(O)cc3c2C1c1ccsc1` (stereo not given), the max response was -15.9%.
Consider `CCC(=O)NC(=S)Nc1cccc(Cl)c1N1CCCC1`, for which the max response is -0.93%.
For `CN(C)c1ccc(/C=C(/C#N)C(=O)Nc2nc3c(s2)CCN(Cc2ccccc2)C3)cc1`, the Potency is 0.704 µM (active).
Take `Cc1ccc2[nH]c(C)c(/C=C/c3cc[n+](C)cc3)c2c1`: the Potency is 0.994 µM (active).
Still for that read-out and setting: the same measure for `CCc1ccc2nc(SCC(=O)N3CC(=O)Nc4ccccc43)c(C#N)cc2c1`: 15.8 µM (active); for `Cc1ccc2[nH]cc(/C=C/c3cc[n+](C)cc3)c2c1`: 1.4 µM (active).
For the molecule `Cc1cc(C)cc(NC(=O)Cn2cc(C(=O)C3CCCCC3)c3ccccc32)c1`, the Potency was 18.4 µM (active).
`CCCN1CCc2c(sc(NC(=O)c3ccc(S(=O)(=O)N(C)c4ccccc4)cc3)c2C(=O)NC)C1`: the Potency was 23.1 µM (active).
Regarding `COC(=O)c1ccccc1NC(=O)C1CC(=O)N(c2ccc(OC)cc2)C1` (stereo not given), the max response is -29%.
In the case of `O=C(NC(=S)Nc1c(Cl)cc(Cl)cc1Cl)c1ccccc1`, the max response was -0.292%.
In the case of `Nc1ccc(/C=C/c2cc(Cl)nc3ccccc23)cc1`, the Potency was 18.4 µM (active).
Regarding `COC(=O)c1sc2cc([N+](=O)[O-])cc(SCC(C)C)c2c1N`, the Potency is 13 µM (active).
Regarding `CCC(C)Sc1ccc(-c2nc3cc(C)ccn3c2NC2CCCCC2)cc1` (stereo not given), the max response is -4.06%.
Take `Cc1cc(/C=C2\SC(=S)N(C)C2=O)c(C)n1-c1ccccc1O`: the Potency is 20.6 µM (active).
As to `COCCN1C(=O)/C(=C/c2ccc(N3CCCC3)cc2C)SC1=S`, the Potency is 2.59 µM (active).
Take `COc1ccc(S(=O)(=O)Nc2cc(Sc3ncn[nH]3)c(O)c3ccccc23)cc1`: the max response is -14.9%.
`Cc1nc2c3cc(F)ccc3n(Cc3ccccc3)c2s1`: the Potency was 4.98 µM (active).
Still for that read-out and setting: the same measure for `CCOc1ccc(Cn2c3ccc(OC)cc3c3nc4ccccc4nc32)cc1`: 8.2 µM (active).
In the case of `CCOC(=O)/C=c1/s/c(=C/c2ccc3cc(OC)ccc3c2)c(=O)n1CC(=O)NCC1CCCO1` (stereo not given), the Potency was 18.4 µM (active).
Take `COc1ccc(C2=NOC(C(=O)NCc3ccc(F)cc3)C2)cc1` (stereo not given): the max response is -16.1%.
On to `O=C1Nc2ccc(Br)cc2C12NNc1ccccc1O2` (stereo not given), for which the Potency is 14 µM (active).
Consider `O=C(CCCCl)Oc1ccc2cc(-c3ccc4ccccc4n3)c(=O)oc2c1`, for which the max response is 3.21%.
In the case of `CCOC(=O)Cn1c(=O)c(-c2cc(Br)ccc2N)nc2ccccc21`, the Potency was 8.2 µM (active).
`CCCCCCCNc1ccc(/C=C/c2ccnc3ccccc23)cc1`: the Potency was 20.6 µM (active).
`CC(NC(=O)/C(C#N)=C/c1ccc([N+](=O)[O-])o1)c1ccccc1` (stereo not given): the Potency is 7.31 µM (active).
For the molecule `COc1ccc(-c2ccc3c(c2)S(=O)(=O)c2cccc(C(=O)NCCOc4ccccc4)c2C3=O)cc1OC`, the Potency is 15.8 µM (active).
For `CCCCn1c(N)c(N(CCC(C)C)C(=O)c2ccc([N+](=O)[O-])o2)c(=O)[nH]c1=O`, the max response was 0.229%.
Still for that read-out and setting: the same measure for `CCc1nnc(NC(=O)CSc2nnc(-c3ccccc3O)n2-c2ccc(C)cc2C)s1`: -23.9%.
For `CCC(C)n1c(NC(=O)c2ccccc2)c(C#N)c2nc3ccccc3nc21` (stereo not given), the Potency is 16.4 µM (active).
`COc1c(-c2ccc(O)c(O)c2)oc2cc(O)cc(O)c2c1=O`: the Potency is 14 µM (active).
The same measure, in the same setting: the same measure for `O=C1S/C(=C/c2ccc(N3CCOCC3)o2)C(=O)N1Cc1c(F)cccc1Cl`: 2.5 µM (active).
Turning to `CC(=O)c1cc(NC(=O)c2ccc(C)cc2)c(=O)oc1/C=C/N(C)C`, the Potency was 20.6 µM (active).
With `Cc1ccc(NC(=O)/C=C/c2ccc([N+](=O)[O-])s2)cc1`, the Potency was 5.17 µM (active).
As for `COc1ccc(C)cc1NCc1cc(=O)oc2cc(-c3ccccc3)c(O)cc12`, the max response was -18.7%.
Take `Fc1ccc(CNc2nc3ccc(Cl)cc3n3nnnc23)cc1`: the max response was -20.9%.
For the molecule `CCS(=O)(=O)N1CCc2cc(C(=O)N3CCN(c4cccc(C(F)(F)F)c4)CC3)ccc21`, the max response was -12.8%.
For the molecule `Cc1ccc(S(=O)(=O)N2CCCCC2)cc1NC(=O)Cn1ncc(Cl)c(Cl)c1=O`, the max response was -13.3%.
The same measure, in the same setting: the same measure for `COc1ccc(NC(=O)c2cccc3ccccc23)cc1`: -30%.
As to `Cc1sc2ncn(CC(=O)NCc3ccccc3)c(=O)c2c1C`, the max response was -23.3%.
Turning to `N#C/C(=C/c1ccc(-c2ccc([N+](=O)[O-])cc2)o1)C(=O)Nc1nc(-c2cccs2)cs1`, the max response was -8.39%.
As to `CCN(c1ccc(NC(=O)CCc2nc3sc4c(c3c(=O)[nH]2)CCCC4)cc1)C(C)C`, the max response is -16.9%.
Turning to `CCCCN(C)CC(O)Cn1cc(/C=C/C(=O)c2cccs2)c2ccccc21` (stereo not given), the Potency is 20.6 µM (active).
Turning to `Cc1nc(-c2ccc(Cl)cc2)sc1C(=O)NN`, the max response was -25%.
`Cc1cc(-n2c(C)cc(C(=O)CCl)c2C)no1`: the max response is -21.8%.
On to `Cc1cc(-c2nc(C)c(C(=O)NN)s2)no1`, for which the max response is -13.4%.
Consider `CCn1c(/C=C/c2ccc([N+](=O)[O-])o2)nc2ccccc2c1=O`, for which the Potency was 3.26 µM (active).
Turning to `CCCCCCn1c(=O)[nH]c2nc3cc(N)ccc3nc2c1=O`, the max response was -0.0141%.
Consider `COc1cc(/C=C2\SC(=S)N(NC(=O)c3ccccc3O)C2=O)ccc1O`, for which the max response is -22.7%.
On to `Cc1ccc(-c2ccc(/C=N/NC(N)=S)o2)cc1`, for which the max response was -8.18%.
Turning to `COc1cc(/C=C/C(=O)c2ccc3c(c2)OCCO3)cc(Br)c1OCC(=O)N(C)C`, the Potency is 15.8 µM (active).
With `Cc1cccc(NC(=O)/C=C/c2ccc([N+](=O)[O-])s2)c1`, the Potency was 3.26 µM (active).
In the case of `Cc1ccc(NC(=S)N=Nc2c(O)n(C)c3ccc(S(=O)(=O)N4CCOCC4)cc23)cc1`, the max response was 3.82%.
As for `Nc1c(C(=O)Nc2ccc(F)cc2)sc2nc(-c3cccs3)cc(C(F)(F)F)c12`, the Potency is 1.64 µM (active).
Turning to `CC(=O)Nc1cccc(-c2ccnc3c2CC(C)(C(=O)NCc2cccs2)O3)c1` (stereo not given), the max response was -24.8%.
Turning to `CCC(=O)OCc1cnc(C)c2oc(=O)c(C(=O)Nc3ccccc3C(F)(F)F)cc12`, the max response was -0.08%.
As to `Cc1ccc(Cc2c(C3CCCCC3)nc3ccc(C)cn23)cc1`, the max response was -5.74%.
Same read-out and setting: the same measure for `CC(=O)Nc1ccc(Nc2c3c4c(cccc4n(C)c2=O)C(=O)c2ccccc2-3)cc1`: -27.5%.
As to `O=C(OCC12CC3CC(CC(C3)C1)C2)c1ccc(NCc2cc(O)ccc2O)cc1`, the max response was -19.8%.
Consider `Cc1cnc(NC(=O)CC(C)c2ccccc2)s1` (stereo not given), for which the max response is -26.1%.
The same measure, in the same setting: under `CC(=O)c1cc2c(cc1NS(=O)(=O)c1ccc(C)cc1)OCCO2` stands -26.6%.
As to `C=CCN1C(=O)c2cccc3c(N4CCCCC4)ccc(c23)C1=O`, the Potency was 16.4 µM (active).
Take `Cc1ccccc1C1CC(c2cccs2)=NN1S(C)(=O)=O` (stereo not given): the max response is -5.18%.
As for `CSc1ccc(/C=N/NC(=O)c2ccccc2Cl)cc1`, the max response was -22.8%.
For `COc1ccc(NC(=O)C2Cc3c(-c4ccc(NC(C)=O)cc4)ccnc3O2)cn1` (stereo not given), the max response was -27.7%.
As for `NN=C1c2ccccc2C(=O)C1C(=O)C(c1ccccc1)c1ccccc1` (stereo not given), the Potency is 7.9 µM (active).
For the molecule `COC(=O)c1sccc1NC(=S)Nc1cc(C)cc(C)c1`, the max response is -0.135%.
Still for that read-out and setting: the same measure for `CN(C)c1ccc(/C=C/c2ccnc3ccccc23)cc1N`: -19.7%.
Consider `CCN(CC)c1ccc2cc(-c3nc4ccccc4n3C)c(=O)oc2c1`, for which the Potency was 4.11 µM (active).
As for `COc1ccc(-n2c(O)c(/C=N/NS(=O)(=O)c3cccc([N+](=O)[O-])c3)c3ccccc3c2=O)cc1OC`, the Potency is 17.7 µM (active).
Consider `CC(=O)Nc1ccc(S(=O)(=O)Nc2nc3ccccc3nc2Sc2nncn2C)cc1`, for which the max response was -12.8%.
Take `Cn1cc(/C=C/c2ccc3ccccc3n2)c2ccccc21`: the Potency was 20.6 µM (active).
In the case of `COc1ccc(NC(=O)c2sc3nc(-c4ccc(OC)cc4)cc(C(F)(F)F)c3c2N)cc1`, the Potency was 1.3 µM (active).
`O=[N+]([O-])c1cc(Cl)c2cccnc2c1O`: the max response was 3.56%.
For `O=C(NC(=S)N1CCN(c2ccccn2)CC1)c1ccccc1`, the max response is 0.282%.
